# Experimental data reported in the supplement of paper PMC10849652.
# Targets with a hit are over-represented here; the source holds about 7,900 in all. About 0.6% of all pairs of compound and target were hits. Unmarked numbers belong to inactive results.
# Compound: CO[C@H]1C[C@@H]2CC[C@@H](C)[C@@](O)(O2)C(=O)C(=O)N2CCCC[C@H]2C(=O)O[C@H]([C@H](C)C[C@@H]2CC[C@H](n3cnnn3)[C@H](OC)C2)CC(=O)[C@H](C)/C=C(\C)[C@@H](O)[C@@H](OC)C(=O)[C@H](C)C[C@H](C)/C=C/C=C/C=C/1C [zotarolimus]
# Assay: log2 fold change, soluble protein after heating vs DMSO (PISA); higher = thermal stabilisation; K562 cells, 10 uM, 30 min; active = over 0.2 and 3.5 SD of the protein, either way, in both replicates (recomputed)
# How it was run: (§1)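 Quantification of soluble protein used TMTpro 16plex LC-MS/MS, with channel sums equalised. Samples were the supernatant after 21,000xg for 90 min of pooled aliquots from K562 cells (2×10^6 cells/mL) treated with 10 μM compound for 30 min, heated for 3 min over 48°C-58°C, and extracted in PBS with 0.5% NP-40 at 4°C. Values, from duplicates, describe thermal stability against control samples on a log2 fold-change scale.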
# UniProt P20226, sequence (P20226 whole entry, looked up): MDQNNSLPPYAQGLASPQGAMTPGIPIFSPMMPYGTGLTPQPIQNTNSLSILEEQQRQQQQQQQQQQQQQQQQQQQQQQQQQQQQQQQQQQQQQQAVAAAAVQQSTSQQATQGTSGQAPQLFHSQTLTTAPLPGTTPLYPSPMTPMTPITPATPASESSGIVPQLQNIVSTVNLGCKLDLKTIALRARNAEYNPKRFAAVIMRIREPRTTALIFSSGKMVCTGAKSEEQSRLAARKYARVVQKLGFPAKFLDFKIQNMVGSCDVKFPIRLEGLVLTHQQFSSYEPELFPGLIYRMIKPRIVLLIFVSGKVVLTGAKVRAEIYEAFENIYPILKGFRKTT
# UniProt Q5JUR7, sequence (Q5JUR7 whole entry, looked up): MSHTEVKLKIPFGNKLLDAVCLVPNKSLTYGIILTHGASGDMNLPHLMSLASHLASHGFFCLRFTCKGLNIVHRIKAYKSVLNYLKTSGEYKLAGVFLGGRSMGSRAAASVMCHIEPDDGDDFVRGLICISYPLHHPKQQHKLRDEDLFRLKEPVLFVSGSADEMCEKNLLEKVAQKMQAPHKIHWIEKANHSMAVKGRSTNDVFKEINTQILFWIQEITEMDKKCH
# UniProt Q9NXE4, sequence (Q9NXE4 whole entry, looked up): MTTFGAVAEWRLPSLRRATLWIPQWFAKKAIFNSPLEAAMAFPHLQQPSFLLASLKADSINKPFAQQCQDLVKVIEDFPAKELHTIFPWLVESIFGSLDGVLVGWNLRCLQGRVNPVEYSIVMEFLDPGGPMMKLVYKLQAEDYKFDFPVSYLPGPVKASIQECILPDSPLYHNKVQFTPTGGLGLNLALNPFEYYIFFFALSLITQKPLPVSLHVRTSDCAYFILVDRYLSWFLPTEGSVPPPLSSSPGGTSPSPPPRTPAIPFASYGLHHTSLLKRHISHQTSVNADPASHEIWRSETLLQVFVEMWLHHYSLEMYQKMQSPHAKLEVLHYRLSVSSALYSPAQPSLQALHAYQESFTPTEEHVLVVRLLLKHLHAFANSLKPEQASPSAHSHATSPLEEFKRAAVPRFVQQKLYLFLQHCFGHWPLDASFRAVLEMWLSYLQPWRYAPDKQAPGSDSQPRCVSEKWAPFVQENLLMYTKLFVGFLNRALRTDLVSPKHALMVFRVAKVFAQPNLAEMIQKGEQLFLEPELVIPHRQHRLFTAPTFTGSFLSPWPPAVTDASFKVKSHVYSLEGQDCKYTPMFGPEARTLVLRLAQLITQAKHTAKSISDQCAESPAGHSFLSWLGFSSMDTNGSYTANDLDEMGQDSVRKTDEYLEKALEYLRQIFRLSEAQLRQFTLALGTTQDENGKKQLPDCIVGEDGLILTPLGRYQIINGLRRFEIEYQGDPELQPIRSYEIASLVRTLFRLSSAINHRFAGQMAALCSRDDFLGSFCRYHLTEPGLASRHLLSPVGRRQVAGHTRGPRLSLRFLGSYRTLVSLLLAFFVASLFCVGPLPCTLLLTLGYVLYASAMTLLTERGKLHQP
# UniProt Q9Y5J6, sequence (Q9Y5J6 whole entry, looked up): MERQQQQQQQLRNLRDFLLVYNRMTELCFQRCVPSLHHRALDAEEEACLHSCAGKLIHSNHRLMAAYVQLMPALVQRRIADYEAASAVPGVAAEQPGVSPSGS
# UniProt Q08AE8, sequence (Q08AE8 whole entry, looked up): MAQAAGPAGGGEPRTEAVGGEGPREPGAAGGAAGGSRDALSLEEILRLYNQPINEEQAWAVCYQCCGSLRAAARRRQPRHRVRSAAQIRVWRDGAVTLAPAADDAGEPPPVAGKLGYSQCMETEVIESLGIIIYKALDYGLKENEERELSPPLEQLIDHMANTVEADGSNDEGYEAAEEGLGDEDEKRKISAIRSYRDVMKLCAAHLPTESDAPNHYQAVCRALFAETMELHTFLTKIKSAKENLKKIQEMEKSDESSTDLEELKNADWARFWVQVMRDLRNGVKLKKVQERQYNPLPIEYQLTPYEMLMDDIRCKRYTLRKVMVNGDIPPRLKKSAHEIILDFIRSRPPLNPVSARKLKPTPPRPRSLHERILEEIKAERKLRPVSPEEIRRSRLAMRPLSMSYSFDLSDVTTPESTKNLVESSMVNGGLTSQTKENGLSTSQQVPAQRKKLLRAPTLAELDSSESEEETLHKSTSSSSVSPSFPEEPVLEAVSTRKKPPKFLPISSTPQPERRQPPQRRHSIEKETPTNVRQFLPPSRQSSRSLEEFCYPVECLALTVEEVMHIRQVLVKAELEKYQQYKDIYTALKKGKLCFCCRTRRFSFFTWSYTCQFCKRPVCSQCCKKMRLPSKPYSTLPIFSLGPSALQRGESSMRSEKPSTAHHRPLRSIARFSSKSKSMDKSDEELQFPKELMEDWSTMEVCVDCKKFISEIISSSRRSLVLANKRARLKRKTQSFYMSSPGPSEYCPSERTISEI
# UniProt Q8N5G0, sequence (Q8N5G0 whole entry, looked up): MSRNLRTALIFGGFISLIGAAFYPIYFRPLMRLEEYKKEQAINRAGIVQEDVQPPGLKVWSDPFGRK
# UniProt Q969X1, sequence (Q969X1 whole entry, looked up): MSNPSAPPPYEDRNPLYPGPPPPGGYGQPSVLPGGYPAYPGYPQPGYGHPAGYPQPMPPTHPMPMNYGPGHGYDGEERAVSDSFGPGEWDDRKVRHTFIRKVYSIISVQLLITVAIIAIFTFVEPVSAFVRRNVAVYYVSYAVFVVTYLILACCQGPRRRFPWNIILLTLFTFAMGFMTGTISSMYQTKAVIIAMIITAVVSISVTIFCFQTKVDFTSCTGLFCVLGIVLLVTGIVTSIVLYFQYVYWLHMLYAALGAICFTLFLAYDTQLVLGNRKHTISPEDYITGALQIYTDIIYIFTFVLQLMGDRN
# UniProt Q8N357, sequence (Q8N357 whole entry, looked up): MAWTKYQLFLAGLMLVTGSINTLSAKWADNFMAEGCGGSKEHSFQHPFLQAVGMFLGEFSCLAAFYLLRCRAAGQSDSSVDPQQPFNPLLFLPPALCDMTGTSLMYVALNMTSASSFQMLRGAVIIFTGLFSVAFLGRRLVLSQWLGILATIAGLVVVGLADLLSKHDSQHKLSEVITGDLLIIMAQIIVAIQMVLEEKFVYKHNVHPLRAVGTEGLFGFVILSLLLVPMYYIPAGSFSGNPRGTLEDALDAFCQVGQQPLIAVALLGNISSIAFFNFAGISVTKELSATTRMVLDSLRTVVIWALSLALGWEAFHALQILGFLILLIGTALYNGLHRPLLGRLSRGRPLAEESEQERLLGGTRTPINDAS
# UniProt Q9Y6J9, sequence (Q9Y6J9 whole entry, looked up): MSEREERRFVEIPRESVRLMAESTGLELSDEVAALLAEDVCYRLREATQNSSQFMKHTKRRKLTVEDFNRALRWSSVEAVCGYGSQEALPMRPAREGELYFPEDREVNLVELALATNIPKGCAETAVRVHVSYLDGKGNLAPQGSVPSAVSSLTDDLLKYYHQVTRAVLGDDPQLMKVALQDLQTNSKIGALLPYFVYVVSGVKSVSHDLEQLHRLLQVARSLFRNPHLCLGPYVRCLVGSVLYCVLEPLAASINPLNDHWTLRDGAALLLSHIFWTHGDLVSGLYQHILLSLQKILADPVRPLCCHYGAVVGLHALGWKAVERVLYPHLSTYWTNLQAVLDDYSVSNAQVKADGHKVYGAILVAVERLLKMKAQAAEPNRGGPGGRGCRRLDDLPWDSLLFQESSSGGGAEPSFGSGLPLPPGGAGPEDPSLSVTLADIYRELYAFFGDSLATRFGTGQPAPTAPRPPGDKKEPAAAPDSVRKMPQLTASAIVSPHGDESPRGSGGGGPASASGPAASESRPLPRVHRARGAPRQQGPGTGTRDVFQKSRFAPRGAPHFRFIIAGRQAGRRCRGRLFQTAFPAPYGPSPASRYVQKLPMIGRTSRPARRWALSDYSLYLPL
# UniProt Q9H5L6, sequence (Q9H5L6 whole entry, looked up): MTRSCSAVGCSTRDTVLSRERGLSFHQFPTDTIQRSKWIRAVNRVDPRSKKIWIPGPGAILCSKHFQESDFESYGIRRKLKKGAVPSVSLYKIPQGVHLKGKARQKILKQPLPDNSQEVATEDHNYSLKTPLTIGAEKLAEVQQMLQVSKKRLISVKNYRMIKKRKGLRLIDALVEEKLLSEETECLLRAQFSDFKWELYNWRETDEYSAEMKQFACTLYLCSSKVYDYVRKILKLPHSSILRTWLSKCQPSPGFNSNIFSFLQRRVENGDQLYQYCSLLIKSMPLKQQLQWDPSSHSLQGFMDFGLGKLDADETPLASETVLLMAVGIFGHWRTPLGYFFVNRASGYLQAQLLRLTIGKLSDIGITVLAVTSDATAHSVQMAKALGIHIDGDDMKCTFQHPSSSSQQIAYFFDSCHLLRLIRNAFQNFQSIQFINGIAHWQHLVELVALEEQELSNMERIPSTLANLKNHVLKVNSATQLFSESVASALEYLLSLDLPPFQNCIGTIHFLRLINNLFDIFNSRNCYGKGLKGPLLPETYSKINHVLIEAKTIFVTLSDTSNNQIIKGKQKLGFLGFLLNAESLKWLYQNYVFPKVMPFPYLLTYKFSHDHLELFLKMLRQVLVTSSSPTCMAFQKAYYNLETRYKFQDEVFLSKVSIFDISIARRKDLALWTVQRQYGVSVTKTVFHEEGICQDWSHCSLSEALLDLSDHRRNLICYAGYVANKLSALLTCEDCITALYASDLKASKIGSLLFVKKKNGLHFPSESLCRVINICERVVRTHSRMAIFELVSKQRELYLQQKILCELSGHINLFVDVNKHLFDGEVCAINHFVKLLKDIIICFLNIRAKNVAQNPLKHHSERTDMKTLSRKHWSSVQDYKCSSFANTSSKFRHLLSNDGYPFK
# UniProt Q9BWG4, sequence (Q9BWG4 whole entry, looked up): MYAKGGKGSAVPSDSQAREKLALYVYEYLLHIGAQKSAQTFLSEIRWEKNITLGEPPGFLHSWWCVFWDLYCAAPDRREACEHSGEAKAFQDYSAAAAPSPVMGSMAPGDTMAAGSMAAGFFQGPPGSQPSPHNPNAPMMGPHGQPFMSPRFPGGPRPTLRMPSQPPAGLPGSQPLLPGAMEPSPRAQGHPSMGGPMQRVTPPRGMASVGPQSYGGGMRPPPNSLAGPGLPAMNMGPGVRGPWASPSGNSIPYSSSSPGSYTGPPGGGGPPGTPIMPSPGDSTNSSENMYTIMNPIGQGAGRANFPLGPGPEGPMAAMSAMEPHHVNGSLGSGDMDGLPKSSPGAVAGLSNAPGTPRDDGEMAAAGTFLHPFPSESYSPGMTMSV
row,Target,log2 fold change
1,SLC35B1 isoform 2 (UniProt P78383),-0.005
2,SNX2 isoform 2 (UniProt O60749),0.022
3,SMPD4 isoform 2 (UniProt Q9NXE4),0.043
4,SPIRE1 (UniProt Q08AE8),-0.051
5,TDP1 (UniProt Q9NUW8),-0.015
6,SLC8B1 (UniProt Q6J4K2),-0.097
7,SLC9A6 isoform 3 (UniProt Q92581),-0.051
8,SRCAP (UniProt Q6ZRS2),-0.02
9,TENT5C (UniProt Q5VWP2),-0.56 (active)
10,THAP9 (UniProt Q9H5L6),-0.139
11,TBP (UniProt P20226),-0.1
12,SLC46A1 (UniProt Q96NT5),-0.095
13,SMARCB1 (UniProt Q12824),0.136
14,SYK (UniProt P43405),0.066
15,TCOF1 isoform 6 (UniProt Q13428),-0.062
16,TIMM10B (UniProt Q9Y5J6),0.023
17,SLC35F6 (UniProt Q8N357),0.016
18,TEX30 (UniProt Q5JUR7),0.031
19,TM7SF2 (UniProt O76062),-0.018
20,SLC39A1 (UniProt Q9NY26),-0.15
21,SMIM20 isoform 2 (UniProt Q8N5G0),-0.037
22,TMBIM1 (UniProt Q969X1),-0.117
23,TACC2 (UniProt O95359),-0.003
24,TK1 (UniProt K7ERV3),-0.034
25,TAF6L (UniProt Q9Y6J9),0.049

# Compound: COc1cc(C(=O)O)ccc1NC(=O)[C@@H]1N[C@@H](CC(C)(C)C)[C@](C#N)(c2ccc(Cl)cc2F)[C@H]1c1cccc(Cl)c1F [idasanutlin]
# Assay: as above
# How it was run: as §1
row,Target,log2 fold change
1,SNX2 isoform 2 (UniProt O60749),-0.054
2,SMPD4 isoform 2 (UniProt Q9NXE4),-0.16
3,TC2N (UniProt Q8N9U0),-0.003
4,SPIRE1 (UniProt Q08AE8),-0.023
5,SLC8B1 (UniProt Q6J4K2),-0.034
6,SLC9A6 isoform 3 (UniProt Q92581),0.098
7,TBC1D2 (UniProt Q9BYX2),0.016
8,THAP9 (UniProt Q9H5L6),0.008
9,TBP (UniProt P20226),-0.076
10,SLC46A1 (UniProt Q96NT5),-0.107
11,SYK (UniProt P43405),0.25
12,SLC35B4 (UniProt Q969S0),0.027
13,TIMM10B (UniProt Q9Y5J6),0.009
14,SLC35F6 (UniProt Q8N357),0.02
15,TEX30 (UniProt Q5JUR7),-0.02
16,SMIM20 isoform 2 (UniProt Q8N5G0),0.095
17,TMBIM1 (UniProt Q969X1),0.013
18,SP2 (UniProt Q02086),0.277
19,TACC2 (UniProt O95359),-0.042
20,TK1 (UniProt K7ERV3),-0.075
21,SSBP4 (UniProt Q9BWG4),0.122
22,TAF6L (UniProt Q9Y6J9),0.001

# Compound: COc1cc(Nc2ncc3c(n2)-c2ccc(Cl)cc2C(c2c(F)cccc2OC)=NC3)ccc1C(=O)O [alisertib]
# Assay: as above
# How it was run: as §1
row,Target,log2 fold change
1,SLC35B1 isoform 2 (UniProt P78383),-0.232
2,SMPD4 isoform 2 (UniProt Q9NXE4),-0.117
3,TC2N (UniProt Q8N9U0),0.012
4,SPIRE1 (UniProt Q08AE8),-0.033
5,SSB (UniProt E7ERC4),0.494
6,TAOK2 (UniProt Q9UL54),0.107
7,SRCAP (UniProt Q6ZRS2),-0.091
8,TENT5C (UniProt Q5VWP2),0
9,TBC1D2 (UniProt Q9BYX2),-0.053
10,THAP9 (UniProt Q9H5L6),-0.068
11,TBP (UniProt P20226),0.148
12,SREBF1 isoform 4 (UniProt P36956),-0.014
13,TCOF1 isoform 6 (UniProt Q13428),-0.263
14,SLC35B4 (UniProt Q969S0),0.032
15,TIMM10B (UniProt Q9Y5J6),-0.205
16,SLC35F6 (UniProt Q8N357),-0.052
17,TEX30 (UniProt Q5JUR7),0.029
18,SSBP4 (UniProt U3KPY3),0.023
19,SMIM20 isoform 2 (UniProt Q8N5G0),-0.056
20,TMBIM1 (UniProt Q969X1),-0.018
21,TACC2 (UniProt O95359),0.1
22,TK1 (UniProt K7ERV3),0.121
23,SSBP4 (UniProt Q9BWG4),0.018
24,TAF6L (UniProt Q9Y6J9),-0.13
